Screens (PubChem BioAssay)
Akt phos inh – HTS Assay for Inhibitors of Akt Phophorylation: Primary Screen. AID 651550, 2012. activity change, % for hits at 50 µM. 360,000 tested, 0.32% active. Neuro2A IGF-stimulated pAkt S473 HTRF, 20 min; stronger effect = lower value; in the data active = activity change below about -80%; inconclusive = mostly about -51% to -80%; note: % is set by controls: 0 for no effect and ±100 for the full control effect
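Neuro2A cells (4,500/well, DMEM with 0.5% FBS) were treated with compound at a single 50 µM final concentration, stimulated with 6 nM IGF for 20 min at 37 °C, and lysed. Phospho-Akt Ser473 was read by HTRF as 665/615 ratio ×10^4.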
Mm-Cpn inhibitor – Inhibitors of TCP-1 ring complex (TRiC) of Methanococcus maripaludis (MmCpn): qHTS; purified Mm-Cpn ATPase, ADP Transcreener TR-FRET; Potency, µM (series often up to 76.9 µM), without a hit: top-dose activity, negative = inhibition, most hits filed as inhibitors; 330,000 tested, 0.031% active; AID 504842, 2011; note: potency is the fitted concentration of half-maximal effect; % is set by controls: 0 for no effect and ±100 for the full control effect; nearly all actives have a fitted effect of over 80% in size
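ATPase read-out: TR-FRET ADP immunoassay (anti-ADP Eu cryptate vs ADP-d2), ex 320 nm, em 590/665 nm; signal drops as ADP forms. Enzyme 25 nM, ATP 10 uM, 30 min at 37°C after 10 min compound preincubation.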
CCT chaperon mod – High-Throughput Screening for Modulators of Cytosolic Chaperonin Activity | purified chaperonin ATPase assay, HTRF ADP detection, 30 min | activity change, % (no concentration beside the values), hits read low | 360,000 tested, 0.3% active | AID 651819, 2012; in the data active = activity change below about -30%; note: % is set by controls: 0 for no effect and ±100 for the full control effect
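Nucleotide hydrolysis assay: TRiC at 20–40 nM final (set by batch activity) with 10 uM ATP, 30 min at 37 °C, in presence of 76 uM compound. Detection by competitive ADP HTRF, 30 min ambient.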
Glioma ERSR ind – qHTS for Inducers of the Endoplasmic Reticulum Stress Response (ERSR) in Human Glioma: qHTS | Potency, µM, without a hit: at the top dose activation, actives largely listed as activators | 420,000 tested, 0.02% active | U87-MG GRP78 promoter luciferase reporter, 16 h; note: potency is the fitted concentration of half-maximal effect; series mostly up to about 76 µM; % of control where 0% means no effect; nearly all actives have a fitted effect of over 35% in size
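ERSR induction read as luciferase luminescence (Bright-Glo, 10 min at room temperature) in stably transfected human U87-MG glioma cells exposed to compounds for 16 h, using GRP78 as sensor.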
mIDH1 inhibitor – qHTS for Inhibitors of mutant isocitrate dehydrogenase 1 (IDH1): qHTS; IDH1-R132H enzyme, NADPH consumption, diaphorase/resazurin fluorescence; Potency, µM (highest dose often 76.6 µM), without a hit: at the top dose activity change, negative = inhibition, actives largely listed as inhibitors; 390,000 tested, 0.093% active; note: potency is the fitted concentration of half-maximal effect; % is set by controls: 0 for no effect and ±100 for the full control effect; nearly all actives have a fitted effect of over 65% in size
Target sequence (O75874 whole entry R132H, stated change not applied): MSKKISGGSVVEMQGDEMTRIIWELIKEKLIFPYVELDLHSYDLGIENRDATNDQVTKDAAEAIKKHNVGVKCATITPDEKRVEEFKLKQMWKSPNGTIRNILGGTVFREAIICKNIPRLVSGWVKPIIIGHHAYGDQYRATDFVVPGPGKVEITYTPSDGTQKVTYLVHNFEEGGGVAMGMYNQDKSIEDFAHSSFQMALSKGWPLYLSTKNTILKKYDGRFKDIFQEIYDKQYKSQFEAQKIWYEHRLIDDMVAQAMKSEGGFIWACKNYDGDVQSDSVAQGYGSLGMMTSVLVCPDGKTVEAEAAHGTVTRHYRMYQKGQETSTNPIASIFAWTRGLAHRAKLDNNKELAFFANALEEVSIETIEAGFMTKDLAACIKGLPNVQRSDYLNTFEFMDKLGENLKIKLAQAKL
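IDH1-R132H (0.5 ug/mL) preincubated 30 min with compound, then NADPH (0.016 mM) and alpha-KG (2 mM) added; 80 min at RT, pH 7.5. Remaining NADPH coupled via diaphorase/resazurin to fluorescence (540/590 nm); concentration-response curves normalized to no-enzyme control.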
GLS inhibitor – qHTS for Inhibitors of Glutaminase (GLS); 410,000 tested, 0.21% active; GLS enzymatic activity, qHTS titration; AID 624170, 2012; Glutaminase kidney isoform, mitochondrial (Homo sapiens), O94925; Potency, µM (highest dose often 45.5 µM), inactives show top-dose activity change, negative = inhibition, most hits filed as inhibitors; note: potency is the fitted concentration of half-maximal effect; % is set by controls: 0 for no effect and ±100 for the full control effect
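hKGA; 45 mM KH2PO4 pH 8.2 + 0.02% Tween-20; cpd via pin tool; 1 mM Gln soln; GluOx/HRP/Amplex Red; RT 30 min; fluor. t0 & final.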
* marks the source's active call; other numbers are inactive results; i = inactive; ? = inconclusive; . = not tested or not shown. The list is not random: actives were taken first. Their share in the collection is about 0.85%. Unless noted, calls come from the whole dose curve; as a rule, active = well fitted curve in the direction sought with a large enough effect; inconclusive = small, poorly fitted or top-dose-only effect, or another doubt; inactive = no such curve, though single readings can be large; an effect the other way counts as inactive or inconclusive.

SMILES	Akt phos inh	Mm-Cpn inhibitor	CCT chaperon mod	Glioma ERSR ind	mIDH1 inhibitor	GLS inhibitor
COc1ccc(CC(=O)NC2=NCCS2)cc1	i	-1%	0	-5%	11%	6%
Cc1nc2cc(NC(=O)[C@@H]3C[C@@H](Sc4ccccn4)CN3Cc3cccc(Cl)c3)ccc2s1	.	.	.	-3%	.	.
Cc1ccc(OCC(=O)c2cc(C)c(C)cc2C)c([N+](=O)[O-])n1	i	-4%	1	-17%	1%	-5%
O=P(NC1CCCCC1)(c1ccccc1)c1ccccc1	i	.	1	-1%	1%	-7%
COc1cc(=O)n2c(c1C(=O)N(C)Cc1nonc1C)CCN(Cc1c(F)cccc1F)CC2	.	.	.	-5%	.	.
Cc1ccc(NC(=O)CC2CS(=O)(=O)CC2CC(=O)Nc2ccc(C)c(C)c2)cc1C (configuration not stated)	-121%*	-2%	0	-1%	-2%	-17%
CN(C)S(=O)(=O)c1cc([N+](=O)[O-])ccc1N1CCCCCC1	i	-6%	-31*	-3%	1%	-9%
Cn1cccc1C(=S)N1CCOCC1	i	0%	-1	-4%	-1%	4%
O=C(CN1c2ccccc2Sc2ccccc21)NNC(=S)Nc1ccc(Cl)cc1	i	0%	-2	-3%	-3%	16µM*
Cc1ccc(C(=O)N/N=c2\oc3ccccc3cc2C(N)=O)cc1	i	-2%	-30*	1%	2%	2%
O=C1C=C(CO)OCC1=O	.	.	.	-4%	.	-1%
COc1cccc(CNC(=O)c2c(OC)cc(=O)n3c2CCN(C(=O)c2ccc(C)s2)CC3)c1	.	.	.	-2%	.	.
Cc1ccn2c(Nc3ccc4c(c3)OCO4)c(-c3ccccn3)nc2c1	i	-1%	-6	-7%	3%	11µM*
CCOC(=O)c1ccc(N2C(=O)C3CC=CCC3C2=O)cc1 (configuration not stated)	i	-3%	-46*	0%	1%	5%
CCOC(=O)c1sc(=NC(=O)c2ccc(OC(C)C)cc2)n(C)c1C	i	-26%	-34*	-7%	3%	0%
Cc1ccc(S(=O)(=O)Oc2ccc(/C=C(/NC(=O)c3ccccc3)C(=O)Nc3ccccc3)cc2)cc1	i	3%	-67*	-1%	11%	4%
Cc1cc(N/N=C/c2ccc(O)cc2O)nc(N2CCOCC2)n1	i	-6%	-7	9%	0%	?
O=C(O)c1cccc(-n2cccc2/C=N/O)c1	-109%*	0%	-1	-5%	0%	4%
Cc1occc1C(=O)Nc1cccc(C(F)(F)F)c1	i	-1%	1	3%	6%	0%
CC1CN(CC(=O)NCC2(N3CCOCC3)CCCC2)Cc2cc(Cl)ccc2O1 (configuration not stated)	.	.	.	-3%	.	.
Cc1ccc(N2C(=O)c3n[nH]c(C)c3C2c2ccccc2Cl)cc1 (configuration not stated)	.	.	.	0%	-12%	14%
Clc1ccccc1Sc1cnc2ccccc2n1	-91%*	-10%	1	6%	2%	-3%
CCOC(=O)N1CCN(c2ncnc3scc(-c4ccc(Cl)cc4)c23)CC1	i	-24%	-1	-3%	-1%	5%
COc1ccc(C(=O)NC2CC2)cc1OC1CCN(Cc2ccccc2)CC1	i	1%	-4	-6%	2%	0%
O=C(c1ccccc1-n1cccn1)N1CCOc2ccc(CN3CCOCC3)cc2C1	.	.	.	-4%	.	.
SMILES	Akt phos inh	Mm-Cpn inhibitor	CCT chaperon mod	Glioma ERSR ind	mIDH1 inhibitor	GLS inhibitor
O=C(c1ccc(C(F)(F)F)cc1)N(Cc1cc2ccc(F)cc2nc1N1CCOCC1)C1CC1	.	.	.	-5%	.	.
CCCOc1c(Br)cc(C(=O)OCC(=O)NC(=O)c2cccn2C)cc1OC	i	2%	-46*	-4%	0%	-3%
CC(NC(=O)COC(=O)c1cn(-c2ccccc2)nc1-c1cccs1)c1ccccc1 (configuration not stated)	i	50µM*	-1	2%	1%	3%
C#Cc1cccc(C(=O)NCc2nc(-c3ccccc3NC(=O)C3CCCO3)oc2C)c1 (configuration not stated)	.	.	.	-2%	.	.
COc1ccc(CN(Cc2cccn2C)C(=O)c2cc3cc(OC)ccc3[nH]2)cc1	i	45µM*	-3	-4%	-1%	11%
CC(=C/c1ccccc1)/C=N/Nc1nc(N2CCOCC2)nc(N2CCOCC2)n1	i	-1%	-49*	-2%	2%	6%
CCN1C(=O)[C@@H]2[C@@H](c3ccc(-c4ccc(OC)cc4)c(OC)c3)N3CCCC[C@@]3(C(=O)OC)[C@@H]2C1=O	i	-8%	0	-4%	-19%	11%
O=C(Cn1cnc2ccccc2c1=O)N/N=C/c1ccc(Br)cc1	i	1%	0	-3%	-11%	3%
CCc1ccc2nc(N3CCN(C)CC3)c(C#N)cc2c1	i	-2%	-49*	7%	-9%	1%
O=C(CN1C(=O)CCSc2ccccc21)Nc1ccccc1	i	1%	-3	-1%	2%	0%
COC(=O)\C(C(C)=O)=C(/C=C/C=C/C=C/N(C)C)N(C)C	i	-2%	1	4%	3%	11µM*
Cc1c(N)nc([C@@H](CC(N)=O)NC[C@H](N)C(N)=O)nc1C(=O)N[C@H](C(=O)N[C@@H](C)[C@@H](O)[C@@H](C)C(=O)N[C@H](C(=O)NCCc1nc(-c2nc(C(=O)NCCCN[C@H](C)c3ccccc3)cs2)cs1)[C@H](C)O)[C@@H](O[C@H]1O[C@@H](CO)[C@H](O)[C@@H](O)[C@H]1O[C@H]1O[C@@H](CO)[C@@H](O)[C@H](OC(N)=O)[C@H]1O)c1cnc[nH]1	.	.	.	-2%	.	-1%
Cc1cccnc1-c1cccc2c1OC(CNC(=O)C(=O)c1ccccc1)C2 (configuration not stated)	.	.	.	-4%	.	.
NC(=O)C1CCN(c2nc(-c3ccc(C(F)(F)F)cc3)cs2)CC1	.	-21%	.	.	.	.
COc1ccc(NC(=O)CSc2nnc(-c3cccs3)n2-c2ccccc2)cc1	-107%*	-2%	0	-7%	6%	1%
Cc1oc(-c2ccccc2NC(=O)C2CCC2)nc1CNC(=O)c1ccccn1	.	.	.	6%	.	.
